Assay results as given in PubChem BioAssay AID1345083 (National Center for Advancing Translational Sciences (NCATS), 2018).
Hit rate of the full screen: of about 94,000 compounds, about 6,200 (6.6%) were called active. Inconclusive results (about 31%) are left out. Calls follow the shape of the dose curve; as a rule, active = well fitted inhibition curve with a large enough effect; inconclusive = small, poorly fitted or top-dose-only effect; inactive = flat fitted curve, though single readings scatter. Shown is part of a subset that was picked to be rich in actives. Where a call stands in place of a potency, no number is given.

test: Cytotoxic Profiling in HEK 293 Cell Line of Diverse Libraries Using Quantitative High-Throughput Screening; conditions: HEK 293 viability, ATP luminescence (CellTiter-Glo), 48-72 h; series mostly up to 115 µM; also: nearly all actives have a fitted effect of over 60% in size
Summary of the method: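 HEK 293 cells at 250 cells/well were exposed to compounds by pintool transfer for 48 or 72 hr at 37 degree Celsius, 5% CO2. Viability was read as ATP-coupled luminescence with CellTiter-Glo after 10 min at room temperature.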
Potency is read from the fitted curve at half-maximal effect.

| Structure (SMILES) | Potency |
| --- | --- |
| Cc1nc(CC(=O)N[C@@H]2COCC[C@H]2Oc2ccc(C#N)cc2)c(C)s1 | inactive |
| O=C(NCc1cc2n(n1)CCCN(C1CCCCC1)C2)c1cccc(F)c1 | inactive |
| c1cc2c(cc1-c1n[nH]c(C3CCOCC3)n1)OCO2 | inactive |
| O=C(NCc1cccnc1)C1CCCN(c2cnn(Cc3ccccc3)c(=O)c2)C1 (configuration not stated) | inactive |
| Cc1noc(C)c1-c1cc(-c2cncnc2)cn2cncc12 | inactive |
| C=CCN1CCN(C(=O)C2CCCN(C(=O)c3ccccc3)CCC(=O)NCC2)CC1 (configuration not stated) | inactive |
| CCNC(=O)O[C@@H]1CO[C@H]2[C@@H]1OC[C@@H]2NC(=S)Nc1cccc2ccccc12 | 70.8 µM (active) |
| O=C(Cc1cc(F)c(F)c(F)c1)N1CCC(Cc2cccc(CO)c2)C1 (configuration not stated) | inactive |
| O=C(NCc1ccco1)C1CCCN(c2cnn(Cc3ccccc3)c(=O)c2)C1 (configuration not stated) | inactive |
| CCOc1ccc(CC(=O)N2CCC(Cc3nc(-c4cnccn4)no3)CC2)cc1 | inactive |
| COc1ccc(NC(=O)[C@@H]2C[C@@H](O)CN2C2CCN(C(=O)c3cccc(OC)c3)CC2)cc1 | inactive |
| CN(C)C1(CC2CC2)CCN(C(=O)c2ccsc2)CC1 | inactive |
| O=C(NC1CCCN(c2ccc3nnc(C4CC4)n3n2)C1)c1ccc(Cl)nc1 (configuration not stated) | inactive |
| COc1ccc(-c2cccc(C(=O)NC3CC3)c2)nn1 | inactive |
| COCCOCC(=O)N1CCC2(CC1)NCCc1c2[nH]c2ccccc12 | inactive |
| Cc1ccccc1C(=O)NCc1c[nH]c2ncccc12 | inactive |
| C[C@H](C(=O)N1Cc2ccccc2CC2(CCN(Cc3ccncc3)CC2)C1)c1ccccc1 | 50.1 µM (active) |
| OC1CC(c2cc(N3CCC(c4nnc5n4CCCCC5)CC3)ncn2)C1 (configuration not stated) | inactive |
| COc1ccccc1-n1c(=O)c(C(=O)N2CCN(Cc3ccccc3)CC2)nc2cccnc21 | inactive |
| CCCC(NC(C)=O)C(=O)Nc1cccc(NC(=O)Cc2ccccc2)c1 (configuration not stated) | inactive |
| O=c1c2nc(OCc3ccc(-n4cccn4)cc3)ccc2ncn1Cc1ccccc1 | 28.2 µM (active) |
| CC(C)NC(=O)N1CCCC1c1noc(COc2ccc(F)cc2)n1 (configuration not stated) | inactive |
| Cc1cc(C[C@@H]2COC[C@@H]2NC(=O)C2CCN(C(=O)N(C)C)CC2)on1 | inactive |
| COc1ccc(-c2cc(N3CCCC(NC(=O)c4cc(F)ccc4Cl)C3)n[nH]2)cc1 (configuration not stated) | 28.2 µM (active) |
| Cn1nc(C2CCCN2C(=O)NC2CCCCC2)n(Cc2ccccc2)c1=O (configuration not stated) | inactive |

| Structure (SMILES) | Potency |
| --- | --- |
| Cc1c(-c2ccc(F)cc2)[nH]c2ccc(CNC(=O)c3ccc(CO)o3)cc12 | 31.6 µM (active) |
| O=C(NCC1CC1)c1cn(C2CN(C(=O)Nc3ccccc3)C2)nn1 | inactive |
| CN1CCN(c2nc3c(c(=O)[nH]2)CCN(Cc2cccc4[nH]ccc24)CC3)CC1 | inactive |
| Cc1nsc(NC(=O)N2CCC(C(=O)N3CCCC3)CC2)n1 | inactive |
| COc1ccc(CN2CCc3ncc(C(=O)Nc4ccccc4C)n3CC2)cn1 | inactive |
| c1cnc2nc(C3CCCCN3)[nH]c2c1 (configuration not stated) | inactive |
| COc1ccc(-c2cccc(C(=O)NCc3cccc(Cl)c3)c2)nn1 | 79.4 µM (active) |
| O=C([C@@H]1C[C@H](Oc2cccnc2)CN1C(=O)Cc1cccc(F)c1)N1CCCC1 | inactive |
| COc1ccc(-c2nnc3n2CCN(C(=O)c2cccc(OC)c2)C3)cc1 | inactive |
| O=C(NCC1CCCO1)c1csc(N2CCN(c3ccccc3F)CC2)n1 (configuration not stated) | 89.1 µM (active) |
| Cc1oc(-c2cccc(Cl)c2)nc1CN1CCCC(C(N)=O)C1 (configuration not stated) | inactive |
| COc1ccc(CC(=O)N2CCC(Cc3nc(-c4ccccc4)no3)CC2)cc1OC | 35.5 µM (active) |
| CN(C)C[C@@H]1CN(c2ncccn2)C[C@H]1NC(=O)c1cc(Cl)ccc1F | inactive |
| COC(=O)[C@H](CC1CCCCC1)NC(=O)[C@@H]1CN(C(=O)c2ccc(N(C)C)cc2)CCN1C(C)=O | inactive |
| COc1ccccc1Nc1ncc2c(n1)CN(C(=O)COc1ccccc1)CCN2 | inactive |
| COc1ccc(NC(=O)CCC2CCN(S(=O)(=O)c3ccc(C)cc3)CC2)cc1F | inactive |
| O=C(c1ccc2nnc(C3CC3)n2c1)N1CCOCC1 | inactive |
| COc1ccc(CN2C[C@H]3CN(Cc4ccc(NC(C)=O)cc4)CCN3C2=O)cc1 | 89.1 µM (active) |
| COCCN1CCC2(CCC1=O)CCN(C(=O)c1sc(C)nc1C)CC2 | inactive |
| NC(=O)c1cccnc1OC1CCN(Cc2cccnc2)CC1 | inactive |
| Cc1ccc(-c2ccc3nnc(CNC(=O)c4cccnc4)n3n2)cc1C | inactive |
| CN(Cc1ccccc1)C(=O)C[C@@H]1O[C@H](CNS(=O)(=O)c2ccc(Cl)cc2)[C@@H](O)[C@H]1O | inactive |
| COc1ccc(OCc2nc(C(=O)N3CCCC(C)(CO)C3)co2)cc1 (configuration not stated) | inactive |
| COc1cc(CNCc2ccc(C)c(F)c2F)ccc1OCC(O)CN1CCC(O)CC1 (configuration not stated) | 17.8 µM (active) |
| CCn1ncc(N2CCC(NC(=O)C(C)c3ccccc3)CC2)cc1=O (configuration not stated) | inactive |

| Structure (SMILES) | Potency |
| --- | --- |
| COCCOc1cc(=O)n2c(c1C(=O)NCc1ccccc1)CCOCC2 | inactive |
| COCc1cc(CN2C[C@H](NC(=O)CO)[C@@H](C3CC3)C2)ccc1OC | inactive |
| CCNC(=O)c1cccnc1OC1CCN(C(=O)CC2CCCC2)C1 (configuration not stated) | inactive |
| COCCNC(=O)c1ccc(CC2CCNCC2)cc1 | inactive |
| COCCN1C(=O)CS(=O)C12CCN(C(=O)NC1CCCC1)CC2 (configuration not stated) | inactive |
| Cc1ccccc1S(=O)(=O)N1CCCC(CCC(=O)NCC2CCCCC2)C1 (configuration not stated) | 39.8 µM (active) |
| COc1ccc(-c2cccc(C(=O)N3CCC(NC(=O)c4ccc(C(F)(F)F)cc4)CC3)c2)nn1 | 39.8 µM (active) |
| CCN(C1CCN(C)CC1)C1CN(C(=O)c2nccc3ccccc23)C1 | inactive |
| CN(Cc1ccccc1)Cc1cc(CC2(NCc3ccc(CO)o3)COC2)no1 | inactive |
| O=C1CCCCC(CNC(=O)c2cccc(F)c2)N1 (configuration not stated) | inactive |
| C=CCNC(=O)N[C@H]1CO[C@H]2[C@@H]1OC[C@H]2OC(=O)Nc1cccc(C(C)=O)c1 | inactive |
| O=C(Cc1cccc(F)c1)N1CC(CNC(=O)N2CCCC2)C2(CCOCC2)C1 (configuration not stated) | inactive |
| COc1ccc(C(=O)N2CCc3nc(C4CC4)nc(-c4ccc(Cl)cc4)c3C2)cc1 | inactive |
| COc1ccc(C(=O)N2CCCC(Cc3nc(C4CCOCC4)no3)C2)cc1 (configuration not stated) | inactive |
| COc1ccc2nc([C@H]3CCN(Cc4ccc(NC(C)=O)cc4)C3)[nH]c2c1 | inactive |
| Cc1ccc(C2Cn3nnc(C(=O)N4CCN(C(=O)COc5cccc(C)c5)CC4)c3CO2)cc1 (configuration not stated) | inactive |
| O=C(Cn1c(=O)oc2ccccc21)NC1CCc2nn(CC3CC3)c(=O)n2CC1 (configuration not stated) | inactive |
| COc1ccc2ccc(OCc3nc(C(=O)N4CCC(=O)NCC4C)co3)cc2c1 (configuration not stated) | 44.7 µM (active) |
| O=C1NC2(CCN(C(=O)c3ccccc3)C2)COc2ccccc21 (configuration not stated) | 100 µM (active) |
| O=C(c1cccc(F)c1)N1CCCC(CN2CCOCC2)CC1 (configuration not stated) | inactive |
| O=[S+]([O-])(Nc1cccnc1)c1ccc2c(c1)OCCN(Cc1cscn1)C2 | inactive |
| O=C(c1ccc2c(c1)OCO2)N1CCC2(C1)C(=O)Nc1ccccc12 (configuration not stated) | inactive |
| CCCN1C(=O)NC(CC(=O)N2CCC(O)(c3ccc(C)cn3)CC2)C1=O (configuration not stated) | inactive |
| CCN1CCN(C(=O)c2ccc3nnc(Cc4ccc(Cl)cc4)n3c2)CC1 | inactive |
| CC(C)n1c(C2CCN(C(=O)Cc3cccc(F)c3)CC2)nn(C)c1=O | inactive |

| Structure (SMILES) | Potency |
| --- | --- |
| CC(C)S(=O)(=O)N1CCC(c2nnc3n2CCNC3)CC1 | inactive |
| O=C(NCc1ccc(Cl)nc1)c1cn2c(n1)CN([S+](=O)([O-])c1cccc(C(F)(F)F)c1)CC2 | inactive |
| COc1cccc(-c2cc(C(=O)Nc3cccc(Cl)c3)c3cnn(C)c3n2)c1 | 39.8 µM (active) |
| COc1ccc(C(=O)NCc2nnc3ccc(-c4ccccc4)nn23)c(OC)n1 | inactive |
| COCCn1ccc2cc(C(=O)Nc3ccc4c(c3)C(=O)N3CCC[C@H]3C(=O)N4)ccc21 | inactive |
| COc1ccc(C(=O)NCC23CCC=C2N(C)C(=O)CC3)cc1OC (configuration not stated) | inactive |
| CNc1ncc(C(=O)N[C@@H]2COCC[C@@H]2OCc2c(C)noc2C)cn1 | inactive |
| O=C(NC1CCCCC1)[C@@H]1C[C@@H](O)CN1C1CCN(C(=O)c2ccncc2)CC1 | inactive |
| Cc1noc(C)c1S(=O)(=O)N1CCCC(c2nn[nH]n2)C1 (configuration not stated) | inactive |
| COc1ccc(CN2CCCC(c3[nH]ccc3C(N)=O)C2)cc1Cn1ccnc1 (configuration not stated) | inactive |
| COc1ccc(-c2ccc3ncn(Cc4ccccc4)c(=O)c3n2)cc1OC | inactive |
| O=C(NC1CCCN(CCn2nc3n(c2=O)CCCC3)C1)c1ccc(F)cc1 (configuration not stated) | inactive |
| N#Cc1cccc(-c2c(C(=O)NCc3ccc(F)cc3)nc3sccn23)c1 | inactive |
| C=CCNC(=O)N1CC[C@@H](CC(=O)O)[C@@H](CC2=NCCc3ccc(C)cc32)C1 | inactive |
| CC(C)CC(=O)N1CCCN(c2nnc3ccccn23)CC1 | inactive |
| CN(Cc1nccn1C)C(=O)c1cc(CN2CCC(Cc3ccccc3)CC2)on1 | inactive |
| Cc1noc(C)c1[S+](=O)([O-])N1CCn2c(nnc2C2CCCNC2)C1 (configuration not stated) | inactive |
| CC(C)c1ccc(N2C(=O)N[C@@H]3CCN(C(=O)c4ccc(C(C)(C)C)cc4)[C@@H]3C2=O)cc1 | 79.4 µM (active) |
| Cc1cc(C)cc(-c2ccc(CN3CCCC(NC(=O)c4ccccc4)C3)cc2)c1 (configuration not stated) | 28.2 µM (active) |
| Cc1ccccc1CN1Cc2nc(NCc3ccncc3)ccc2OCC1=O | 89.1 µM (active) |
| Cn1ncc2c(C(=O)Nc3ccc(F)cc3)cc(-c3ccc(Cl)cc3Cl)nc21 | inactive |
| CCN1CCCCC12Cc1ccccc1CN(S(C)(=O)=O)C2 (configuration not stated) | inactive |
